Sampled rows, rich in hits. Any-hit rate of the full collection: about 7.9%.
KB-3-1 cytotox: KB-3-1 parental cell cytotoxicity; hit rate 1.4% among 400,000; Potency, µM (titrated, usually from 46.1 µM), actives largely listed as cytotoxic; AID 1347075; KB-3-1 viability, CellTiter-Glo ATP luminescence, 72 h; further: on the % scale 0 is the no-effect control and ±100 the full control effect; nearly all actives have a fitted effect of over 60% in size
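Cytotoxicity in the drug-sensitive parental line KB-3-1 was scored as loss of CellTiter-Glo luminescence following 72 h incubation with compound. Values come from curve fitting of normalized concentration-response data.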
SW480 rereplic: induces DNA re-replication in SW480 colon adenocarcinoma cells; AID 624297; hit rate 1.8% among 340,000; Potency, µM (top dose mostly 46.1 µM), for inactives: at the highest dose re-replication activation, actives largely listed as activators; SW480 DNA re-replication, Hoechst DNA content imaging, 48 h; further: % of control where 0% means no effect; nearly all actives have a fitted effect of over 55% in size
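Treated cells incubate 48 hr (37 C, 5% CO2), are stained 40 min with Hoechst, and nuclear fluorescence is enumerated; a rise in nuclei with high DNA signal marks re-replication.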
HT1080NT lethal: kills 2HG-producing HT-1080-NT fibrosarcoma cells; HT-1080-NT fibrosarcoma viability, CellTiter-Glo ATP luminescence, 48 h; Potency, µM (series often up to 46.1 µM), for the others: top-dose activity, negative = less viability, actives largely listed as cytotoxic; hit rate 1.6% among 360,000; AID 686970;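 further: NT is the 2HG producing partner of a matched IDH1 knockdown line; 0% = DMSO-treated cells and -100% = media-only wells without cells; nearly all actives have a fitted effect of over 55% in size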
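HT-1080-NT fibrosarcoma cells (2HG-overproducing), 750 cells/well in RPMI with 5% FBS, dosed after 2 h and incubated 48 h at 37C. CellTiter-Glo luminescence normalized to DMSO and no-cell wells; concentration-response curves fitted and classed.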
KB-V1 cytotox: kills drug-selected multidrug resistant KB-V1 cells; KB-V1 MDR cells viability, CellTiter-Glo, 72 h; Potency, µM (top dose mostly 46.1 µM), usual class: cytotoxic; hit rate 3.4% among 400,000; AID 1347076; further: on the % scale 0 is the no-effect control and ±100 the full control effect; nearly all actives have a fitted effect of over 60% in size
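Following 72 h at 37 degrees C with compound, KB-V1 cell viability was read by CellTiter-Glo luminescence, medium being phenol-red-free DMEM plus 10% FBS; concentration-response parameters came from normalized, curve-fitted qHTS data.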
MCF10A rerep: induces DNA re-replication in MCF 10a normal breast cells | MCF 10A DNA re-replication, Hoechst nuclear intensity, 48 h | Potency, µM (highest dose often 46.1 µM), inactives show at the top dose activity, positive = re-replication, hits mostly activators | hit rate 2.9% among 350,000 | AID 624296; further: % of control where 0% means no effect; nearly all actives have a fitted effect of over 50% in size
HT1080 IDH1KD tx: toxicity to HT-1080 IDH1 knockdown cells (counter line); HT-1080 IDH1 knockdown viability, ATP luminescence, 48 h; Potency, µM (series often up to 46.1 µM), for inactives: at the highest dose activity, negative = toxicity, usual class: cytotoxic; hit rate 2% among 360,000;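 further: 0% = DMSO wells and -100% = cell-free medium wells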
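Viability of IDH1-knockdown HT-1080 fibrosarcoma cells was assessed by CellTiter-Glo after 48 h at 37 °C with titrated compound; concentration-effect curves were classified by fit quality and response size.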
Starred values were filed as active, the others as inactive; i = inactive; ? = inconclusive; / = not tested or not shown. The call rests on the fitted dose curve; in most records, active means well fitted curve in the direction sought with a large enough effect; inconclusive means small, poorly fitted or top-dose-only effect, or another doubt; inactive means no such curve, though single readings can be large; an effect the other way counts as inactive or inconclusive. Potency means the concentration at half of the fitted maximal effect.

SMILES	KB-3-1 cytotox	SW480 rereplic	HT1080NT lethal	KB-V1 cytotox	MCF10A rerep	HT1080 IDH1KD tx
Cc1oc(-c2ccc(Cl)cc2)cc1C(=O)/C(C#N)=C/Nc1ccccc1	i	1.9%	4.6%	i	13µM*	0.0%
COc1ccc(OCC(Cn2cnc3ccccc32)OC(C)=O)cc1 (stereo not given)	i	-12.0%	2.0%	?	5.9%	1.8%
COc1ccc(OC)c2sc(N3CCN(C(=O)c4ccc5ncsc5c4)CC3)nc12	i	-523.6%	-20.0%	i	-5.9%	-13.2%
CCn1c(-c2cc3ccccc3cc2O)n[nH]c1=S	?	3.5%	-2.8%	20.6µM*	3.8%	-21.0%
CCOC(=O)C1CCCN(C(=S)Nc2ccc(Nc3ccccc3)cc2)C1 (stereo not given)	i	-10.3%	-16.2%	i	2.0%	-2.2%
CC(C)OC(=O)CSc1nnc(-c2ccccn2)n1-c1ccccc1	i	-6.7%	11.1%	i	2.4%	-0.2%
CCCOc1ccccc1NC(=O)/C=C/C(N)=O	i	12.6µM*	?	i	4.47µM*	10µM*
CN1CCN(S(=O)(=O)c2ccc(-c3ccc(Cl)cc3)cc2)CC1	i	-6.5%	12.4%	13µM*	?	9.1%
Cc1ccc(N2C(=O)C3C=NNC3C2=O)cc1 (stereo not given)	i	-1.5%	8.7%	i	0.6%	11.9%
N#C/C(=C\c1cn(Cc2ccccc2)c2ccccc12)C(=O)NCc1ccco1	i	?	-6.4%	i	20.6µM*	-14.8%
COc1ccc(Cc2c(-c3ccco3)nc3ccc(Cl)cn23)c(C)c1	i	/	-24.4%	i	/	?
Cn1c2c(c3ccccc31)CCN(CCCCN1CCN(c3ccccc3)CC1)C2=O	i	?	-13.7%	5.8µM*	?	?
CCCCc1cc(=O)oc2cc(C)cc(OCC(=O)N3C[C@H]4C[C@@H](C3)c3cccc(=O)n3C4)c12	?	1.84µM*	4.6%	i	?	-3.7%
S=C(Nc1cccc(Br)c1)c1ccccc1	i	11.3%	2.3%	i	8.7%	0.1%
O=C(CNCc1ccccc1)Nc1cccc(Cl)c1Cl	i	2.6%	-5.3%	i	24.1%	-0.9%
COc1ccccc1CCNS(=O)(=O)CCNC(=O)c1ccccc1	i	-0.3%	5.5%	16.4µM*	2.4%	3.6%
CCOc1ccccc1N1CCN(C(=O)c2ccccc2)CC1	i	-8.1%	6.6%	i	-1.3%	7.8%
CO/N=C\CC(=O)Nc1ccc(Cl)c(Cl)c1	7.31µM*	18.4µM*	8.2µM*	?	16.4µM*	6.51µM*
CCC(NC(=O)NC1CCCCC1)c1ccccc1 (stereo not given)	i	-14.8%	7.9%	i	-4.1%	-0.4%
N#CC1=C(SCC(=O)NC23CC4CC(CC(C4)C2)C3)NC(=O)C(C#N)C12CCCCC2 (stereo not given)	?	13.2%	?	11.6µM*	16.4µM*	?
Cc1c(NC(=O)Nc2cccc(F)c2)c(=O)n(-c2ccccc2)n1C	i	5.0%	18.0%	i	-4.9%	9.0%
O=[N+]([O-])c1cc2no[n+]([O-])c2cc1N1CCCCC1	?	6.51µM*	11.7%	i	3.26µM*	-2.1%
Cc1cccc(NC(=O)c2ccc(N3CCCCC3)c([N+](=O)[O-])c2)n1	?	-4.6%	-9.9%	5.17µM*	10.3µM*	-4.8%
CCCN1C(=O)SC(CC(=O)Nc2ccc(Br)cc2)C1=O (stereo not given)	i	2.8%	-8.5%	i	9.2%	-10.0%
COc1ccc(Cn2c(=O)oc3ccccc32)cc1OC	?	/	-1.2%	20.6µM*	/	-13.7%

Bioassay records as filed in PubChem BioAssay.
